# Compounds with a hit are over-represented: about 21% of the library has one in this group of screens.
# Pf growth 96h: inhibits malaria parasite growth, 96 h; P. falciparum luciferase reporter growth, 96 h; Potency, µM (doses to about 28.7 µM), usual class: inhibitors; 320,000 tested, 6.9% active
#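 Readout is luminescence from an integrated firefly luciferase in P. falciparum. Red cells, 2% hematocrit and 0.05% parasitemia final, were cultured with compound through two parasite generations (96 hours) at 37 C, 5% CO2.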
# NS1 function inh: blocks influenza NS1 protein function; Potency, µM (titrated, usually from 46.1 µM); 270,000 tested, 0.4% active; calls by dose curve; further: actives are rising curves; nearly all actives have a fitted effect of over 50% in size
#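 Read-out: OD600 growth recovery of NS1-expressing budding yeast. Cells grown overnight at 30C in -URA glucose medium, washed, resuspended and diluted 1:100 in 2% galactose assay medium, pH 6.0. Same strain lacking NS1 served as positive control.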
# Sm TGR block: inhibitors of Schistosoma mansoni thioredoxin glutathione reductase. Q962Y6. 360,000 tested, 3% active. Potency, µM (doses to about 114 µM), usual class: inhibitors. AID 485364. purified TGR, DTNB reduction, TNB absorbance 405 nm; further: nearly all actives have a fitted effect of over 60% in size
#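 TGR 20 nM + NADPH 100 uM (dispensed conc.), cpd preinc 15 min RT; start with NADPH (500 uM addition) then DTNB (15 mM addition). Kinetic TNB absorbance, 405 nm filter. Four-parameter Hill fit across titration.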
# CHX counter: counter-screen hit for Shiga toxin inhibitors, cycloheximide | cell reporter, cycloheximide protein synthesis inhibition counterscreen | max response, % | 300,000 tested, 12% active | AID 2314; in the data active means max response mostly above about 13%, no sharp cut-off; inactive means mostly below about 14%; further: read at 38.3 µM for the half of the compounds with a filed dose
# Pf growth 48h: P. falciparum growth inhibition at 48 hours (one generation); P. falciparum luciferase growth in erythrocytes, 48 h; Potency, µM (top dose mostly 28.7 µM), usual class: inhibitors; 310,000 tested, 5.9% active; AID 504832
#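 Here the parasites carry a stable luciferase gene and grow inside erythrocytes in Albumax-based RPMI medium with compound for one erythrocytic cycle. Activity is scored as loss of luminescent signal.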
# Shiga inhibitor: Shiga toxin inhibition; Vero cells, Shiga toxin protein synthesis inhibition reporter; inhibition, % at 38.7 µM; 290,000 tested, 9.2% active; AID 2315; in the data active means inhibition mostly above about 28%, no sharp cut-off; inactive means mostly below about 43%
# Hits are given with their value; – = inactive; ? = inconclusive; · = no result shown; [ ] = dose if it differs, or a comment. Unless noted, the call rests on the fitted dose curve; in most records, active means well fitted curve in the direction sought with a large enough effect; inconclusive means small, poorly fitted or top-dose-only effect, or another doubt; inactive means no such curve, though single readings can be large; an effect the other way counts as inactive or inconclusive.
SMILES,Pf growth 96h,NS1 function inh,Sm TGR block,CHX counter,Pf growth 48h,Shiga inhibitor
CCOc1ccccc1CNC(=O)CN(c1ccc(C)cc1)S(=O)(=O)N(C)C,·,·,–,·,·,·
CCc1cccc(Nc2cc(C)nc3ncnn23)c1,?,–,–,–,?,–
CCCCn1cnc2cc(NCc3ccccc3Cl)ccc21,·,·,–,·,·,·
Cc1cc(F)ccc1S(=O)(=O)NCC(c1ccco1)S(=O)(=O)c1cccs1 (stereo unspecified),·,·,0.1µM,·,·,·
Oc1ccccc1CNCCCN1CCOCC1,?,–,–,–,–,·
COc1ccc(N2C(=O)c3ccccc3NC2c2ccc(OC)c(Cn3cc([N+](=O)[O-])cn3)c2)cc1 (stereo unspecified),–,–,–,–,?,–
CC(=O)/C=C/c1ccccc1O,–[5.75 µM],·,–,–,–,–
CN(Cc1ccccc1)c1oc(COc2ccccc2F)nc1C#N,–,–,–,–,·,89
S=C(N/N=C/c1ccc2ncccc2c1)Nc1ccccc1,–,·,–,35,–,66
COc1ccc(CCNC(=O)Cn2cnc3scc(-c4ccccc4)c3c2=O)cc1OC,?,–,–,–,–,–
Cc1ccc(-n2c(SCCN)nnc2-c2cccc(C)c2)cc1,?,–,–,–,10µM,–
Cc1cccc(-n2nnc(C(=O)NCc3ccc4c(c3)OCO4)c2N)c1,–,–,–,–,–,–
CC1CN(S(=O)(=O)c2cc(C(=O)N(CCc3ccccc3)Cc3ccccc3)ccc2Cl)CC(C)O1 (stereo unspecified),5.2µM,·,–,·,5.2µM,·
O=C(c1c(F)cccc1F)N(C1CCCCC1)C1CCCCC1,–,–,–,–,10µM,–
COc1ccc(C(=O)NCC(=O)OCC(=O)N2CCC(C)CC2)cc1OC,–,·,–,–,–,–
COc1cccc(CNC(=O)c2cnc(N3CCCCC3)c3ccccc23)c1,·,·,–,·,·,·
Cc1nnc(NC(=O)c2cc(-c3ccncc3)nc3c(C)cccc23)s1,–,–,–,36,?,32
O=C(c1cc(-c2cccc(Cl)c2)on1)N1CCCC1,–,–,–,18,–,71
O=C(Cn1c(NCCCO)nc2ccccc21)c1ccc(Cl)cc1,–,–,–,–,?,–
O=C(Nc1ccc2c(c1)OCO2)c1cc(C2CC2)on1,–,–,–,34,–,52
CCn1cc(/C=C/C(=O)NCc2c(C)nn(C)c2C)cn1,–,–,–,–,–,–
CCN(C(=S)Nc1cccnc1)c1ccccc1,–,–,25µM,–,–,–
Cc1noc(C)c1CCC(=O)N1CCCC(CCC(=O)NCc2ccc(F)c(F)c2)C1 (stereo unspecified),–,–,–,19.3,–,–
O=C(NC1CC(=O)N(c2ccccc2)C1)c1ccc(S(=O)(=O)N2CCCCC2)cc1 (stereo unspecified),·,·,–,·,·,·
CCOc1ccc(C2Nc3cccc4cccc(c34)N2)cc1OC,–,–,25µM,–,–,–
SMILES,Pf growth 96h,NS1 function inh,Sm TGR block,CHX counter,Pf growth 48h,Shiga inhibitor
Cc1ccc(S(=O)(=O)C(CNC(=O)c2ccc(F)c(F)c2)c2ccco2)cc1 (stereo unspecified),·,·,–,·,·,·
O=C1CN(C(=O)c2c(F)cccc2Cl)C(c2ccc(F)cc2)c2cc(Br)ccc2N1 (stereo unspecified),·,·,–,·,·,·
CCOC(=O)C1CCCN(C(=O)c2cccc(S(=O)(=O)N(C)c3ccc(C)cc3)c2)C1 (stereo unspecified),?,·,–,·,13.1µM,·
COc1ccc(CN(Cc2ccc(OC)cc2)S(=O)(=O)c2ccc(-n3cnnn3)c(C)c2)cc1,13µM,–,–,–,?,–
CCOC(=O)c1c(C)[nH]c(C(=O)OCC(=O)NCc2ccc(C)cc2)c1C,–,·,–,·,–,·
COc1cc(CNCCc2ccc(S(N)(=O)=O)cc2)ccc1OCC(=O)NC(C)(C)C,13µM,–,–,–,–,–
CN1C(=O)c2ccccc2Sc2ccc(NC(=O)N3CCN(c4ccc(F)cc4)CC3)cc21,·,·,–,·,·,·
Cc1ccc(S(=O)(=O)CCSc2n[nH]c(=O)n2-c2ccc3c(c2)OCCO3)cc1,–,–,?,–,–,–
COc1ccc(CCNC(=O)c2cc(S(=O)(=O)N3CCCC(C)C3)cn2C)cc1OC (stereo unspecified),·,·,–,·,·,·
O=C(Nc1nnc(SCc2c(Cl)cccc2Cl)s1)C1CC(=O)N(c2ccc3c(c2)OCCO3)C1 (stereo unspecified),?,–,–,–,–,–
O=C(CCS(=O)(=O)c1ccccc1)N(CCCN1CCOCC1)c1nc2c(F)cccc2s1,–,·,11µM,·,–,·
COc1ccc(-c2cc3ccccc3cn2)cc1,–,·,–,·,–,·
CC1CCN(C(=O)COc2ncnc3ccccc23)CC1,–,·,–,–,–,37.3
O=C1c2ccccc2C(=O)N1CC#CCN1CCN(C(c2ccccc2)c2ccccc2)CC1,·,?,50.1µM,–,–,–
COc1ccc(C2CC(O)(c3ccccc3)Oc3cc(C)c(Cl)c(C)c32)cc1 (stereo unspecified),·,·,·,–,·,–
Cc1nc(C)c(-c2ccc(SCc3ccc(Cl)cc3)nn2)s1,–,–,–,–,–,–
CCCCNCC1C(Oc2ccc(Cl)cc2)C(=O)N1c1ccccc1C (stereo unspecified),–,·,–,–,15µM,–
Cc1cc(C)n(CCC(=O)N/N=C/c2ccc(O)cc2O)n1,?,–,–,–,?,–
O=C1CSC(c2cn(-c3ccccc3)nc2-c2cccs2)N1CC1CCCO1 (stereo unspecified),8.3µM,–,–,–,12µM,–
CSc1nn(Cc2ccc(F)cc2)c(N(C(C)=O)C(C)=O)c1S(=O)(=O)c1ccccc1,·,·,–,·,·,·
Cc1ccc(C(=O)NNC(=O)c2ccc(C)cc2)cc1,–,·,–,–,–,–
CCOc1ccc(/C=c2\sc3nc(-c4ccco4)nn3c2=O)cc1OCC,?,?,?,–,–,–
O=C(CCCc1cccs1)Nc1nccs1,–,·,–,–,–,–
Cc1ccc(-c2nn(-c3ccccc3)cc2C(=O)O)o1,–,–,20µM,–,–,–
O=C(CNCC1CCCO1)Nc1ccc([N+](=O)[O-])cc1C(=O)Nc1ccccc1F (stereo unspecified),5.9µM,–,–,–,?,–
CCc1cc(Cn2nc(-c3ccccc3)cc2C(=O)NCc2cccs2)on1,5.9µM,·,–,·,15µM,·
CCN(CC)CCNC(=O)c1c(C)[nH]c(/C=C2\C(=O)Nc3ccc(F)cc32)c1C,2.69µM,·,·,·,2.13µM,·
O=C1OC2(c3cc(I)c(O)c(I)c3Oc3c2cc(I)c(O)c3I)c2c(Cl)c(Cl)c(Cl)c(Cl)c21,·,·,·,–,·,–

# Bioassay records (PubChem)
